Laboratory results as given in PubChem BioAssay (NCI).
About 83,000 compounds went through this panel and 20% of them were active in at least one assay; those are over-represented in the sample as a whole.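 Percent growth is the endpoint: 0 to 100 indicates growth inhibition (40 means 60% inhibition), 0 means no net growth, and negative values indicate cell death.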 A number with no mark means an inactive call. Activity calls are given as the source filed them. The calls were made as follows: active = growth percent below 10; inactive = the rest.

System: MDA-MB-468 breast
Experiment: NCI-60 one-dose screen, 48 h (100 = growth as untreated, 0 = no growth, -100 = all killed)
Conditions: 10 µM unless noted

Row | SMILES | growth
1 | N#C/C(=C\c1ccc(N2CCCCC2)cc1)C(=O)Nc1sc2c(c1C#N)CCC2 | 119%
2 | Cc1cc(N2CCCCC2)nc(NCc2cc(Nc3ccnc4cc(Cl)ccc34)ccc2F)n1 | -60.3% (active)
3 | O=[N+]([O-])c1ccc(C(c2ccccc2)c2ccccc2)cc1 | 101%
4 | CN1CCN(Cc2ccc(NC(=O)c3cncc(C#Cc4c(N)ncc5c(F)cccc45)c3)cc2C(F)(F)F)CC1 | -82% (active)
5 | Cn1[nH]cc(/C=N/C(N)=O)c1=O | 119%
6 | COS(=O)(=O)c1ccc(Br)cc1 | 102%
7 | COc1cc2c(cc1OC)-c1ccc3cc4c(cc3c1N(CCN1CCCC1)C2)OCO4 | -5.22% (active)
